Results filed as inconclusive are left out. Active and inactive are the calls of the source. The calls were made as follows: active = hit-call score of the fitted dose curve at least 0.9, where 1 is the maximum; inconclusive = response in the unintended direction; inactive = score below 0.9.
The compounds below were run against guinea pig Sigma Receptor, Non-selective Binding, SIGMAR1 (gene 100135589) (UniProt Q60492) (assay: NVS_OR_gSIGMA_NonSelective: NovaScreen (NVS) Nuclear Receptor Binding Assay for guinea pig Sigma Receptor, Non-selective Binding (AID 2283367)).
Outline: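 Guinea pig brain membrane sigma sites were labelled with a radioligand, and bound radioactivity was counted after filtration 1 h post-dose. Compounds were screened at 25 uM in duplicate, then retested as concentration series when active.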

Chain of guinea pig Sigma Receptor, Non-selective Binding, SIGMAR1 (gene 100135589) (Q60492 whole entry, looked up): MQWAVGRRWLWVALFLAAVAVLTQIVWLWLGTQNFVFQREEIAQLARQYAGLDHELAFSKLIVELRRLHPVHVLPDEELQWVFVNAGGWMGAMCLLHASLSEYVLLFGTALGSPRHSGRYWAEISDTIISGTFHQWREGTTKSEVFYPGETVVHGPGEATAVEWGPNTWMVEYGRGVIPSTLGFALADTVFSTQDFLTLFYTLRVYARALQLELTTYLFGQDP

| Structure (SMILES) | AC50 | outcome |
| --- | --- | --- |
| CCCN(CC)CC1COC2(CCC(C(C)(C)C)CC2)O1 (stereo not given) | 0.0101 µM (active) |  |
| COP(=S)(OC)Oc1ccc([N+](=O)[O-])c(C)c1 | 3.93 µM (active) |  |
| CCOC(=O)C(C)OC(=O)c1cc(Oc2ccc(C(F)(F)F)cc2Cl)ccc1[N+](=O)[O-] (stereo not given) |  | inactive |

What follows are compounds tested on guinea pig Dopamine Transporter (DAT), gene 100714898 (assay: NVS_TR_gDAT: NovaScreen (NVS) Transporter Assay for guinea pig Dopamine Transporter (DAT) (AID 2283369);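 also: active compounds lower bound radioligand signal relative to DMSO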).
Outline: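 Scintillation counts of filter-retained radioligand report binding to guinea pig striatal membranes after 2 h. Activity scored as signal loss relative to DMSO, first at 25 uM in duplicate, then in concentration series to 50 uM.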

| Structure (SMILES) | outcome | AC50 |
| --- | --- | --- |
| OC(c1ccc(Cl)cc1)(c1ccc(Cl)cc1)C(Cl)(Cl)Cl | inactive |  |
| CC1(C)C(C=C(Cl)Cl)C1C(=O)OC(C#N)c1cccc(Oc2ccccc2)c1 (stereo not given) |  | 9.19 µM (active) |
| CCCCC(C#N)(Cn1cncn1)c1ccc(Cl)cc1 (stereo not given) |  | 15.4 µM (active) |
| CCOC(=O)C(C)OC(=O)c1cc(Oc2ccc(C(F)(F)F)cc2Cl)ccc1[N+](=O)[O-] (stereo not given) | inactive |  |

These compounds were tested against Peroxisome proliferator-activated receptor gamma (Homo sapiens) (UniProt P37231) (assay: NVS_NR_hPPARg: NovaScreen (NVS) Nuclear Receptor Binding Assay for human Peroxisome Proliferator-activated Receptor gamma (PPARg) (AID 2283370)).
Outline: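 Chemicals were tested first in duplicate at 25 uM, then in concentration series if active. Binding to cell-free PPARg protein was measured by fluorescence polarization after 2 h, with loss of signal scored against DMSO.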

Chain of Peroxisome proliferator-activated receptor gamma (Homo sapiens) (P37231 whole entry, looked up): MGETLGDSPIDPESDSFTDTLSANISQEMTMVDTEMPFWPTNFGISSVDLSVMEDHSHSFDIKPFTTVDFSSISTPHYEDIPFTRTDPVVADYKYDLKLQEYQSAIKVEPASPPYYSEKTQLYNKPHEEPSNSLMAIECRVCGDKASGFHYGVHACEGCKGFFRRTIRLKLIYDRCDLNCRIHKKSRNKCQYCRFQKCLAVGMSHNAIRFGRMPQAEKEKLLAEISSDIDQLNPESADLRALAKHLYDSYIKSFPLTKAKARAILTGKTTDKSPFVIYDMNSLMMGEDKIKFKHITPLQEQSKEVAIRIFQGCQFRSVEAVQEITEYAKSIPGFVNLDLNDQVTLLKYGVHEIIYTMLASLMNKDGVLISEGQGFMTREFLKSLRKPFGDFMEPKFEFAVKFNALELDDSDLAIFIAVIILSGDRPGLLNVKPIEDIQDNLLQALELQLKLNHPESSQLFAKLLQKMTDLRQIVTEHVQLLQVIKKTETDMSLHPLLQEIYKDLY

| Structure (SMILES) | AC50 | outcome |
| --- | --- | --- |
| COP(=S)(OC)Oc1ccc([N+](=O)[O-])c(C)c1 | 3.38 µM (active) |  |
| CC(C)=CC1C(C(=O)OCc2coc(Cc3ccccc3)c2)C1(C)C (stereo not given) | 2.9 µM (active) |  |
| N#Cc1c(Cl)cccc1Cl |  | inactive |
| CC(C)(C)C(=O)C(Oc1ccc(Cl)cc1)n1cncn1 (stereo not given) |  | inactive |
| CCCCC(C#N)(Cn1cncn1)c1ccc(Cl)cc1 (stereo not given) |  | inactive |
| CCOC(=O)C(C)OC(=O)c1cc(Oc2ccc(C(F)(F)F)cc2Cl)ccc1[N+](=O)[O-] (stereo not given) |  | inactive |
| CCCCC(O)(Cn1cncn1)c1ccc(Cl)cc1Cl (stereo not given) |  | inactive |
| CCN(CC)c1nc(C)cc(OP(=S)(OC)OC)n1 |  | inactive |

Reference: PubChem BioAssay (EPA / NIEHS)
